Assay results reported in PubChem BioAssay (NCATS).
Where “and” joins values, the source holds several entries; their conditions need not be identical. Identical values can stand only once. Results filed as inconclusive are left out. Where a call stands in place of a potency, no number is given. Unmarked numbers belong to inactive results. Calls of active or inactive are those of the source. Calls follow the shape of the dose curve; as a rule, active = well fitted cell-killing curve with a large enough effect; inconclusive = small, poorly fitted or top-dose-only effect; inactive = no such curve, though single readings can be large or run the other way.

Experiment: qHTS of pediatric cancer cell lines to identify multiple opportunities for drug repurposing: Primary screen for NB1643 cells (AID 1347099); also: nearly all actives have a fitted effect of over 50% in size
Details: NB1643 neuroblastoma viability, CellTiter-Glo luminescence, 48 h; series mostly up to 46 µM; activity change, negative = cytotoxic: at the top concentration
Excerpt: Drug repurposing or repositioning has been offered as a strategy for drug development in oncology programs. This approach has special potential for childhood cancers and other rare or orphan diseases, where the expected return on new drug development has been a disincentive to pharmaceuticals. […] In this project we exploit the poly-pharmacology of drugs to discover new indications via phenotypic screening of a panel of 19 well-characterized cell lines derived from solid tumors seen in children and adolescents. The goal is to identify approved drugs with previously unrecognized anticancer properties that has the potential to reveal new mechanisms and biological processes involved in carcinogenesis or drug resistance. We employed a titration-based paradigm (quantitative high-throughput screening or qHTS), where all compounds were tested at multiple concentrations for their effect on cell viability. Concentration-response curves (CRCs) were derived directly from the primary screen, and both potency and efficacy values were used to identify compounds with robust bioactivity profiles. We screened the NIH Chemical Genomics Center (NCGC) Pharmaceutical Collection (NPC) and Mechanism Interrogation Plate (MIPE) small molecule collections of approved and investigational compounds against these cell lines; and measured metabolically active cells after 48 hours of compound treatment as a proxy for cell viability. […] Assay Submitter: Nathalia J. Martinez, National Center for Advancing Translational Sciences, National Institutes of Health, Rockville, MD, USA; email: natalia.martinez@nih.gov Shen, M et al. Quantitative high-throughput phenotypic screening of pediatric cancer cell lines identifies multiple opportunities for drug repurposing. Oncotarget 2017 Dec 19;9(4):4758-4772. PMID 29435139.
The cells were obtained from University of North Carolina (UNC), Pediatric Preclinical Testing Program (PPT), and Coriell Institute (CI). qHTS cell viability assay: Cells were assayed in growth media at a density of 500-1,000 cells/well. Five microliters of cells were dispensed into 1,536-well, white, solid-bottom, TC-treated plates (Greiner Bio One) using a multidrop dispenser and incubated at 37 degrees C, 5% CO2, under a humidified atmosphere for 5 hours. Twenty-three nanoliters of compounds and controls (neutral control DMSO or positive control bortezomib at final concentration of 2.3 µM) were subsequently transferred by Kalypsys pintool. For primary screens, the MIPE collection was tested at 11-point dilutions (final concentrations range from 0.78 nM to 46 µM) and the NPC collection at 8-point dilutions (final concentrations range from 0.59 nM to 46 µM). Compounds tested in follow-up screens were assayed at 11-point dilutions. Cells were incubated for 48 hours, followed by addition of 3 µL of CellTiter-Glo (Promega). After a 15 min incubation at room temperature, samples were analyzed for luminescence intensity using a ViewLux High-throughput CCD imager equipped with clear filters.
Potency is read from the fitted curve at half-maximal effect.

Q: For `C[C@@H](NCCCc1cccc(C(F)(F)F)c1)c1cccc2ccccc12`, which “activity change, negative = cytotoxic” value is on record?
A: The value was -7.68%.

Q: With `COc1cc2nc(N3CCCN(C)CC3)nc(NC3CCN(Cc4ccccc4)CC3)c2cc1OC` as the molecule, how does the Potency read?
A: Its Potency is 9.35 µM (active).

Q: Which Potency does the source give for `CC[C@H](NC(C)C)[C@H](O)c1ccc(O)c2[nH]c(=O)ccc12` here?
A: Its Potency is “inactive”.

Q: Which “activity change, negative = cytotoxic” value does the source give for `COc1nc(N)nc2c1ncn2[C@@H]1O[C@H](CO)[C@@H](O)[C@@H]1O` here?
A: The value was -5.21%.

Q: With `CS(=O)(=O)c1ccc([C@@H](O)[C@@H](CO)NC(=O)C(Cl)Cl)cc1` as the molecule, how does the “activity change, negative = cytotoxic” value read?
A: Its value is 2.83%.

Q: With `Nc1ccc(S(=O)(=O)Nc2ccccn2)cc1` as the molecule, how does the Potency read?
A: The Potency was “inactive”.

Q: For `CC(N)C12CC3CC(CC(C3)C1)C2` (stereo not given), which “activity change, negative = cytotoxic” value is on record?
A: Its value is 3.74%.

Q: Which Potency does the source give for `O=c1oc2c(O)c(O)cc3c(=O)oc4c(O)c(O)cc1c4c23` here?
A: Its Potency is “inactive”.

Q: Which Potency does the source give for `Cn1nnc2c(C(N)=O)ncn2c1=O` here?
A: The Potency was “inactive”.

Q: For `CC(C)(C#N)c1cc(Cn2cncn2)cc(C(C)(C)C#N)c1`, which Potency is on record?
A: Its Potency is “inactive”.

Q: For `CN(C)CCc1c[nH]c2ccc(C[C@H]3COC(=O)N3)cc12`, which Potency is on record?
A: Its Potency is “inactive”.

Q: For `CC[C@H](C)C(=O)O[C@H]1C[C@@H](C)C=C2C=C[C@H](C)[C@H](CC[C@@H]3C[C@@H](O)CC(=O)O3)[C@H]21`, which “activity change, negative = cytotoxic” value is on record?
A: The value was -11.4%.

Q: With `CC1=C(C(=O)O)N2C(=O)[C@@H](NC(=O)C(N)c3ccccc3)[C@H]2SC1` (stereo not given in full) as the molecule, how does the “activity change, negative = cytotoxic” value read?
A: Its value is 35.1%.

Q: Which Potency does the source give for `OC(Cn1cncn1)(Cn1cncn1)c1ccc(F)cc1F` here?
A: Its Potency is “inactive”.

Q: With `CC(C)OC(=O)OCOP(=O)(CO[C@H](C)Cn1cnc2c(N)ncnc21)OCOC(=O)OC(C)C` as the molecule, how does the Potency read?
A: The Potency was “inactive”.

Q: With `CCc1cc(C(N)=S)ccn1` as the molecule, how does the Potency read?
A: Its Potency is “inactive”.

Q: Which Potency does the source give for `Cc1nnc(C(=O)NC(C)(C)c2nc(C(=O)NCc3ccc(F)cc3)c(O)c(=O)n2C)o1` here?
A: The Potency was “inactive”.

Q: Which Potency does the source give for `CC1=CC(=O)c2ccccc2C1=O` here?
A: Its Potency is 16.6 µM (active).

Q: With `CCCN[C@H]1CCc2nc(N)sc2C1` as the molecule, how does the Potency read?
A: The Potency was “inactive”.

Q: For `CC(C)C[C@H](NC(=O)[C@H](CCc1ccccc1)NC(=O)CN1CCOCC1)C(=O)N[C@@H](Cc1ccccc1)C(=O)N[C@@H](CC(C)C)C(=O)[C@@]1(C)CO1`, which Potency is on record?
A: Its Potency is 42.2 nM (active) and 52.6 nM (active).

Q: Which Potency does the source give for `CCn1cc(C(=O)O)c(=O)c2cc(F)c(N3CCNCC3)cc21` here?
A: The Potency was “inactive”.

Q: Which Potency does the source give for `COc1c(N2CCNC(C)C2)c(F)cc2c(=O)c(C(=O)O)cn(C3CC3)c12` (stereo not given) here?
A: Its Potency is “inactive”.

Q: With `NNC(=O)c1ccncc1` as the molecule, how does the Potency read?
A: Its Potency is “inactive”.

Q: For `O=NN(CCCl)C(=O)NC1CCCCC1`, which Potency is on record?
A: The Potency was “inactive”.

Q: For `CNNCc1ccc(C(=O)NC(C)C)cc1`, which Potency is on record?
A: The Potency was “inactive”.

Q: With `CC(=O)CC(c1ccccc1)c1c(O)c2ccccc2oc1=O` (stereo not given) as the molecule, how does the Potency read?
A: Its Potency is “inactive”.

Q: With `Nc1nc(N)c2nc(CNc3ccc(C(=O)NC(CCC(=O)O)C(=O)O)cc3)cnc2n1` (stereo not given) as the molecule, how does the “activity change, negative = cytotoxic” value read?
A: Its value is -3.61%.

Q: With `CN(C)CCc1c[nH]c2ccc(CS(=O)(=O)N3CCCC3)cc12` as the molecule, how does the “activity change, negative = cytotoxic” value read?
A: Its value is -4.27%.

Q: Which “activity change, negative = cytotoxic” value does the source give for `NC(=O)c1ccc2[nH]ccc2c1` here?
A: Its value is -4.56%.

Q: With `CN1CCN(c2c(F)cc3c(=O)c(C(=O)O)cn(CCF)c3c2F)CC1` as the molecule, how does the Potency read?
A: Its Potency is “inactive”.

Q: Which Potency does the source give for `Nc1[nH]c(=O)ncc1F` here?
A: Its Potency is “inactive”.

Q: For `CCCc1cc(C(N)=S)ccn1`, which Potency is on record?
A: The Potency was “inactive”.

Q: With `C[C@]12C=CC(=O)C=C1CC[C@@H]1[C@@H]2C(=O)C[C@@]2(C)[C@H]1CC[C@]2(O)C(=O)CO` as the molecule, how does the “activity change, negative = cytotoxic” value read?
A: The value was 3.88%.

Q: With `CN1CCN(c2c(F)cc3c(=O)c(C(=O)O)cn4c3c2OCN4C)CC1` as the molecule, how does the Potency read?
A: The Potency was “inactive”.

Q: For `CC1=NN(c2ccccc2)C(=O)C1`, which Potency is on record?
A: The Potency was “inactive”.

Q: For `Cn1c(=O)c2c(ncn2CC(O)CO)n(C)c1=O` (stereo not given), which “activity change, negative = cytotoxic” value is on record?
A: The value was 13.9%.

Q: With `CCC(=O)O[C@]1(C(=O)SCF)[C@H](C)C[C@H]2[C@@H]3C[C@H](F)C4=CC(=O)C=C[C@]4(C)[C@@]3(F)[C@@H](O)C[C@@]21C` as the molecule, how does the “activity change, negative = cytotoxic” value read?
A: Its value is 12.5%.

Q: With `O=S(=O)(c1cccc2cnccc12)N1CCCNCC1` as the molecule, how does the Potency read?
A: The Potency was “inactive”.

Q: Which “activity change, negative = cytotoxic” value does the source give for `CCN(CC)CC#CCOC(=O)C(O)(c1ccccc1)C1CCCCC1` (stereo not given) here?
A: Its value is -8.79%.

Q: For `O=C(O)C1CCCN(CCC=C(c2ccccc2)c2ccccc2)C1` (stereo not given), which “activity change, negative = cytotoxic” value is on record?
A: Its value is 5%.
